Source: PubChem BioAssay AID1851 (National Center for Advancing Translational Sciences (NCATS), 2009)
The campaign covered roughly 16,000 compounds. About 2,600 (16%) were called active. Inconclusive results (about 20%) are left out. Calls follow the shape of the dose curve; as a rule, active = well fitted curve in the direction sought with a large enough effect; inconclusive = small, poorly fitted or top-dose-only effect, or effect the other way; inactive = no such curve, though single readings can be large or run the other way. Not all results are given here. Peptide text beside a SMILES is read from it.

These compounds were tested against Cytochrome P450 2D6 (Homo sapiens) (UniProt P10635) (assay: Cytochrome panel assay with activity outcomes). Details: recombinant CYP, pro-luciferin dealkylation, luminescence, p450-cyp2d6; series mostly up to 57.1 µM.
Chain of Cytochrome P450 2D6 (Homo sapiens) (P10635 whole entry, looked up): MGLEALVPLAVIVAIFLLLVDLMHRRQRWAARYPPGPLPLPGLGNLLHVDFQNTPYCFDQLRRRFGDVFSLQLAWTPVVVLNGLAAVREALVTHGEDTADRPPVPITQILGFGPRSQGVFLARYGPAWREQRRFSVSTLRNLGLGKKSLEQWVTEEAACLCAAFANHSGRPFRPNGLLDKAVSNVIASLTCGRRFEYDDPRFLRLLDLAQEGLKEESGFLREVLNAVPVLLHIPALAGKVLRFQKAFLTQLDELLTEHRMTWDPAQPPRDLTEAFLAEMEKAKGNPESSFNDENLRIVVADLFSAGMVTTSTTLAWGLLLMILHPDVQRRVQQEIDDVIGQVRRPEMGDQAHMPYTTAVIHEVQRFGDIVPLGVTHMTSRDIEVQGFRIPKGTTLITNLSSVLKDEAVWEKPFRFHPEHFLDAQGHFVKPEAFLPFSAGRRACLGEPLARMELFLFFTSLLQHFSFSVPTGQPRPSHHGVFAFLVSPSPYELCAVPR
% is scaled to controls: 0 for no effect and ±100 for the full control effect.

| SMILES | AC50 | activity, negative = inhibition |
| --- | --- | --- |
| CC(C)C(=O)N[C@H]1CCCN1C(=O)/C=C\c1ccccc1 |  | -5.27% [at 11.4 µM] (inactive) |
| NNC(=O)c1ccc[n+](CCc2ccccc2)c1 | 2 µM (active) |  |
| CC(=O)N1CC(=O)N(OCc2ccccc2)C1c1ccc(Cl)cc1Cl (stereo not given) | inactive |  |
| COCCNC(=O)c1onc(CSc2cccc(Cl)c2)c1C(=O)O | inactive |  |
| O=c1c(-c2cc(F)cc(F)c2)nc2cnc(N3CCNCC3)nc2n1Cc1cccs1 | inactive |  |
| Cc1ccccc1OCC(=O)N/N=C1\CCOc2c(C)cccc21 | inactive |  |
| O=C(Nc1ccc(Cl)cc1)c1cnc(-c2ccccc2)nc1-c1ccccc1 | inactive |  |
| CN(C)c1ccc(-c2ccc3ncnc(N4CCNCC4)c3c2)cc1 | 12.6 µM (active) |  |
| CN(C)N1C(N)=C(C#N)C(c2cccnc2)C2=C1CC(C)(C)CC2=O (stereo not given) | inactive |  |
| NC(N)=NC[C@@H]1CCCCCCN1 |  | 5.74% [at 11.4 µM] (inactive) |
| O=C(NC1CCCc2ccccc21)c1ccc(=O)[nH]c1 (stereo not given) | 28.2 µM (active) |  |
| c1ccc(-c2cccc(N3CC[C@@]4(CCCNC4)C3)c2)cc1 | 10 µM (active) |  |
| O=c1/c(=C\c2ccc(O)cc2)sc2n1C(c1ccccc1)C(c1ccccc1)=NN=2 (stereo not given) | inactive |  |
| O=C(OC1CCN(c2ncc(C(F)(F)F)cc2Cl)CC1)c1ccccc1 | inactive |  |
| Nc1ccc(C(=O)NCC(=O)O)cc1 | inactive |  |
| COCCNC(=O)c1cn(Cc2c(F)cccc2Cl)nn1 | inactive |  |
| CCOc1cc(C2NN=C(c3ccccc3)S2)ccc1OCc1ccccc1Cl (stereo not given) | inactive |  |
| CCOC(=O)N1CCN(C(=O)CNS(=O)(=O)c2cccs2)CC1 | inactive |  |
| CCOC(=O)N/N=C1/C[C@@H](O)[C@@H](O)[C@@H]2[C@@H]3C(=O)N(c4cccc(Oc5ccccc5)c4)C(=O)[C@H]3CC[C@@H]12 |  | 4.14% [at 11.4 µM] (inactive) |
| O=c1c(-c2ccc(F)cc2)nc2cnc(N3CCOCC3)nc2n1Cc1cccs1 | inactive |  |
| COc1ccccc1CNc1cc(-c2ccoc2)ncn1 | 15.8 µM (active) |  |
| Cc1ccccc1OCC(=O)NC(=S)Nc1ccc(N2CCOCC2)c(Cl)c1 | inactive |  |

| SMILES | AC50 | activity, negative = inhibition |
| --- | --- | --- |
| CCCCCCN(CCCCCC)C(=O)Cc1c(-c2ccc(F)cc2)[nH]c2ccccc12 | inactive |  |
| C/C(=N\N1CCN(C2c3ccccc3-c3ccccc32)CC1)c1ccncc1 | 0.178 µM (active) |  |
| Cc1ccc(-c2ccc(/C=N/N3C(=O)C4C5C=CC(C6CC56)C4C3=O)o2)c([N+](=O)[O-])c1 (stereo not given) | inactive |  |
| O=C(O)CNc1ccc(C(=O)O)cc1 |  | 8.05% [at 11.4 µM] (inactive) |
| CC(C)(C)c1ccc(-c2nnc(SCc3ccc(Cl)cc3)n2-c2cccc(C(F)(F)F)c2)cc1 |  | 7.38% [at 11.4 µM] (inactive) |
| COC(=O)[C@@H]1[C@@H]2C[C@H]3c4[nH]c5ccccc5c4CCN3C[C@@H]2CC[C@@H]1OS(=O)(=O)O |  | -18.5% [at 11.4 µM] (inactive) |
| COc1cc(CC(=O)O)ccc1O | inactive |  |
| Cc1nc2cnc(N3CCN(C)CC3)nc2n(-c2ccccc2)c1=O | inactive |  |
| Cc1ccc(C(=O)NNC(=O)C2CCCN(c3ncccn3)C2)cc1 (stereo not given) | inactive |  |
| O=C(CSc1nnc(-c2ccccc2)n1-c1ccccc1)c1cccs1 | 2.51 µM (active) |  |
| O=c1ccc(NS(=O)(=O)c2ccccc2)cn1Cc1ccc(Cl)c(Cl)c1 | 14.1 µM (active) |  |
| CNc1cc(NS(=O)(=O)c2ccc(N)cc2)nc(NC)n1 | inactive |  |
| CC(CO)(CO)N=Cc1cc(I)cc(I)c1O |  | 3.56% [at 11.4 µM] (inactive) |
| CS(=O)(=O)Nc1cccc(-c2ccc3ncnc(N4CCNCC4)c3c2)c1 | inactive |  |
| CN(C)CN1C(=O)S/C(=C2/C(=O)N(CN(C)C)c3ccccc32)C1=O |  | -3.13% [at 11.4 µM] (inactive) |
| CCOc1ccc(N(C(C)C(=O)NC(C)CC)S(C)(=O)=O)cc1 (stereo not given) | inactive |  |
| CCOc1cc(/C=N/NC(=O)CNc2cccc(C)c2)ccc1OC(=O)c1ccccc1 | inactive |  |
| Nc1ccn([C@@H]2CC[C@H](CO)O2)c(=O)n1 |  | 0.962% [at 25.6 µM] (inactive) |
| Cc1cccc(C)c1NC(=O)C(c1ccc(Cl)cc1Cl)N1CCCCC1 (stereo not given) | 10 µM (active) |  |
| O=C(O)Cc1c(O)ccc2ccccc12 |  | 2.9% [at 11.4 µM] (inactive) |
| C[C@@]12CCC(=O)C=C1CC[C@H]1[C@@H]2[C@@H](O)C[C@]2(C)[C@@H]1CC[C@@]2(O)C(=O)COC(=O)C1CCCC1 |  | 8.32% [at 11.4 µM] (inactive) |
| c1ccc(-c2nnc(SCCC3OCCCO3)o2)cc1 | inactive |  |

| SMILES | AC50 | activity, negative = inhibition |
| --- | --- | --- |
| Cn1c(C(=O)N2COCC2(C)C)cc2c(=O)n3ccccc3nc21 | inactive |  |
| Cc1c(-n2cc(C(=O)c3cc(Cl)ccc3O)cc(C#N)c2=O)c(=O)n(-c2ccccc2)n1C | inactive |  |
| CSc1nnc(-c2sc(-c3ccccc3)nc2C)n1C | inactive |  |
| Cc1cc(N)n2ncc(-c3ccc(Cl)cc3)c2n1 | inactive |  |
| CCOC(=O)Cn1nc(C)n(-c2ccc(C)cc2)c1=O | inactive |  |
| COc1ccc(CNc2nc3ccccc3n2Cc2ccccc2)cc1OC | 0.794 µM (active) |  |
| O=C(CSc1nnc(Cn2nnc3ccccc32)o1)Nc1cccc(Cl)c1 | 12.6 µM (active) |  |
| CCOC(=O)C1=C(COc2ccc(F)cc2Cl)NC(=O)NC1c1cc(C)ccc1C (stereo not given) | inactive |  |
| Cc1cc(Br)cc(C)c1OCCCCN(C)C | 2 µM (active) |  |
| CN1CCC2(CC1)CCN(S(=O)(=O)c1ccccc1)CC2 | inactive |  |
| O=C(CSCc1c(F)cccc1Cl)NCC1CCCO1 (stereo not given) | inactive |  |
| C#CCSc1nncn1C(=O)/C=C/c1ccccc1 | inactive |  |
| O=C(NCc1n[nH]c(=S)n1-c1cccc(Cl)c1)c1ccc(S(=O)(=O)N2CCCC2)cc1 | inactive |  |
| Cc1ccccc1C(=O)N1CCN(c2ccc([N+](=O)[O-])c(NCc3ccco3)c2)CC1 | inactive |  |
| O=c1c2c(-c3ccc(Cl)cc3)csc2nc2n1CCC2 | inactive |  |
| O=C(O)c1ccccc1C(=O)Nc1ccc(S(=O)(=O)Nc2nccs2)cc1 | inactive |  |
| O=C(/C=C/c1cccc(Cl)c1)Nc1ccncc1 | 7.94 µM (active) |  |
| CCOC(=O)c1c(C)[nH]c(C)c1C(=O)COC(=O)c1cccc(S(=O)(=O)N(CC)CC)c1 | 17.8 µM (active) |  |
| COc1ccc(C(C(=O)NC2CCCC2)N(C(=O)c2snc(-c3ccc(F)cc3)c2N)c2ccccc2)cc1 (stereo not given) | inactive |  |
| CC(=O)N[C@@H](CC(=O)O)C(=O)N[C@@H](CCC(=O)O)C(=O)O (Ac-Asp-Glu-OH) | inactive |  |
| Cc1nn(C(=O)c2ccco2)c(C)c1Sc1ccc(Br)cc1 | inactive |  |
